In PubChem BioAssay (NCI) one finds growth data, which are given here for 13 compounds.

Among the test systems are RPMI-8226 leukemia; OVCAR-8 ovarian; OVCAR-5 ovarian; OVCAR-4 ovarian; SK-OV-3 ovarian; IGROV1 ovarian; OVCAR-3 ovarian; HS 578T breast; NCI/ADR-RES ovarian; T-47D breast.
Holding throughout (assay): NCI-60 one-dose screen, 48 h (100 = growth as untreated, 0 = no growth, -100 = all killed)
What all share (details): 10 µM unless noted

The panel holds about 83,000 compounds, 20% with a hit somewhere; the sample as a whole holds those more often.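 Step 1: grow cells in 96-well plates. Step 2: add test compound at a single concentration. Step 3: incubate 48 h. Step 4: record percent growth.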 Values without a mark were called inactive. Active and inactive are the calls of the source. The calls were made as follows: active = growth percent below 10; inactive = the rest.

On to `O=C(Nc1nccs1)c1noc2ccccc12`, for which the growth in the assay on RPMI-8226 leukemia is 90.4%; in the assay with OVCAR-8 ovarian it was 94.7%; in the assay with OVCAR-5 ovarian it was 103%; in the assay with OVCAR-4 ovarian, 88.4%; with SK-OV-3 ovarian, 92.2%; with IGROV1 ovarian it was 84.1%. For the same compound, the growth with OVCAR-3 ovarian was 110%; in the assay with HS 578T breast it was 97%; with NCI/ADR-RES ovarian, 106%; with T-47D breast it was 57.5%.

`Cc1nc2sc(C(=O)Nc3cccc4ccccc34)c(N)c2cc1C(C)O` (stereo not given): the growth was 18% with RPMI-8226 leukemia; 16.2% in the assay on OVCAR-8 ovarian; 40.7% in the assay with OVCAR-5 ovarian; 55.5% in the assay with OVCAR-4 ovarian; 32.1% in the assay with SK-OV-3 ovarian; 31.7% with IGROV1 ovarian. In addition, the growth was 3.11% (active) in the assay on OVCAR-3 ovarian, 32.3% in the assay on HS 578T breast, -1.67% (active) in the assay on NCI/ADR-RES ovarian and 49.4% in the assay with T-47D breast.

In the case of `COc1cc(NC(=O)Nc2cnc(Nc3ccc(N4CCOCC4)cc3)nc2Oc2ccc(C(F)(F)F)cc2)cc(OC)c1`, the growth in the assay on RPMI-8226 leukemia is 92.5%; with OVCAR-8 ovarian, 100%; in the assay on OVCAR-5 ovarian, 116%; in the assay with OVCAR-4 ovarian it was 111%; in the assay with SK-OV-3 ovarian, 104%; in the assay with IGROV1 ovarian it was 104%. The growth in the assay with OVCAR-3 ovarian was 110%; in the assay with HS 578T breast it was 99.4%; with NCI/ADR-RES ovarian, 104%; in the assay with T-47D breast it was 98.4%.

`COc1ccc2c(c1)Oc1nc(N)c(C#N)c(N)c1C2Sc1ccc(SC)cc1` (stereo not given): the growth was 2.48% (active) with RPMI-8226 leukemia; 21.2% with OVCAR-8 ovarian; 112% with OVCAR-5 ovarian; 37.2% in the assay on OVCAR-4 ovarian; 94.4% with SK-OV-3 ovarian; 0.493% (active) in the assay with IGROV1 ovarian. The growth in the assay with OVCAR-3 ovarian is -63.3% (active); with HS 578T breast, 67.7%; with NCI/ADR-RES ovarian, 62.9%; with T-47D breast, -7.13% (active).

For the compound `C=C(C)[C@@H]1CC[C@]2(C(=O)OCCOCCOCC[P+](c3ccccc3)(c3ccccc3)c3ccccc3)CC[C@]3(C)[C@H](CC[C@@H]4[C@@]5(C)CC[C@H](OC(C)=O)C(C)(C)[C@@H]5CC[C@]43C)[C@@H]12`, the growth with RPMI-8226 leukemia was -63.9% (active); in the assay with OVCAR-8 ovarian, -78.2% (active); in the assay on OVCAR-5 ovarian, -86.2% (active); in the assay with OVCAR-4 ovarian, -82.1% (active); in the assay with SK-OV-3 ovarian it was -94.5% (active); with IGROV1 ovarian, -83.9% (active). For the same compound, the growth in the assay with OVCAR-3 ovarian is -95.8% (active); with HS 578T breast it was -48.3% (active); with NCI/ADR-RES ovarian, 4.3% (active); in the assay with T-47D breast, -76.7% (active).

For the compound `COc1cc(C2=NN(C=O)C(c3cccc(Nc4ccnc5cc(C(F)(F)F)ccc45)c3)C2)cc(OC)c1OC` (stereo not given), the growth in the assay on RPMI-8226 leukemia is 27%; in the assay with OVCAR-8 ovarian it was 61.9%; in the assay on OVCAR-5 ovarian, 102%; in the assay on OVCAR-4 ovarian, 59.1%; in the assay on SK-OV-3 ovarian, 81.6%; with IGROV1 ovarian, 67.3%. The growth was 54.6% in the assay on OVCAR-3 ovarian, 87.5% in the assay with HS 578T breast, 55.3% with NCI/ADR-RES ovarian and 43.6% in the assay on T-47D breast.

Consider `COC(=O)c1ccc2c(c1)NC(=O)[C@@H]1CCCN21`, for which the growth is 96.6% in the assay on RPMI-8226 leukemia; 97.5% with OVCAR-8 ovarian; 112% in the assay on OVCAR-5 ovarian; 88.4% in the assay on OVCAR-4 ovarian; 95.2% in the assay with SK-OV-3 ovarian; 101% with IGROV1 ovarian. Also, the growth with OVCAR-3 ovarian is 102%; in the assay on HS 578T breast it was 105%; in the assay on NCI/ADR-RES ovarian, 100%; in the assay on T-47D breast, 86.3%.

For the compound `C#C[C@@]1(O)[C@@H](CO)O[C@@H](n2cc(F)c3c(N)ncnc32)[C@@H]1O`, the growth in the assay with RPMI-8226 leukemia is 5.11% (active); in the assay on OVCAR-8 ovarian, 9.54% (active); with OVCAR-5 ovarian it was 9.96% (active); in the assay on OVCAR-4 ovarian it was 4.75% (active); with SK-OV-3 ovarian, -7.75% (active); with IGROV1 ovarian, -17.4% (active). The growth was 10.9% in the assay with OVCAR-3 ovarian, 28.4% with HS 578T breast, 4.76% (active) with NCI/ADR-RES ovarian and -13.8% (active) with T-47D breast.

For the compound `O=C1Nc2ccc(Cl)cc2/C1=N/c1nc(-c2ccc(F)cc2)cs1`, the growth in the assay on RPMI-8226 leukemia is 8.37% (active); in the assay on OVCAR-8 ovarian, 45.3%; with OVCAR-5 ovarian it was 75%; in the assay on OVCAR-4 ovarian, 32.2%; in the assay on SK-OV-3 ovarian, 56.4%; with IGROV1 ovarian, 25.6%. Moreover, the growth in the assay with OVCAR-3 ovarian is 39.2%; in the assay on HS 578T breast, 38.5%; in the assay with NCI/ADR-RES ovarian, 79.8%; in the assay on T-47D breast, 25.3%.

For `COc1ccc(-n2nc(C(=O)NCC(=O)O)nc2-c2ccccc2)cc1`, the growth in the assay with RPMI-8226 leukemia was 112%; in the assay with OVCAR-8 ovarian, 111%; in the assay on OVCAR-5 ovarian it was 100%; in the assay on OVCAR-4 ovarian, 111%; in the assay with SK-OV-3 ovarian, 111%; in the assay on IGROV1 ovarian, 105%. In addition, the growth is 116% in the assay on OVCAR-3 ovarian, 115% in the assay on HS 578T breast, 118% with NCI/ADR-RES ovarian and 104% in the assay on T-47D breast.

`CCCn1c2cc(OCc3cn(-c4ccc(Br)cc4)nn3)ccc2c2ccnc(C)c21`: the growth in the assay on RPMI-8226 leukemia is 33%; in the assay with OVCAR-8 ovarian, 50.8%; in the assay on OVCAR-5 ovarian, 68.3%; in the assay with OVCAR-4 ovarian, -44% (active); in the assay with SK-OV-3 ovarian, 85.7%; in the assay on IGROV1 ovarian, 49.1%. In addition, the growth in the assay on OVCAR-3 ovarian is 60.5%; with HS 578T breast it was 66.9%; in the assay on NCI/ADR-RES ovarian, 63.1%; with T-47D breast, 66.6%.

For `CC1=C/C(=N\N=C2/C=C(C)CC(C)(C)C2)CC(C)(C)C1`, the growth is 102% in the assay on RPMI-8226 leukemia; 95.2% with OVCAR-8 ovarian; 107% in the assay on OVCAR-5 ovarian; 106% with OVCAR-4 ovarian; 97% with SK-OV-3 ovarian; 103% with IGROV1 ovarian. Also, the growth was 112% with OVCAR-3 ovarian, 103% in the assay with HS 578T breast, 104% in the assay with NCI/ADR-RES ovarian and 97.3% in the assay on T-47D breast.

For `COc1ccc(C(=O)c2cc(OC)c(OC)c(OC)c2)cc1OC(=O)CCl`, the growth in the assay on RPMI-8226 leukemia is 29.7%; with OVCAR-8 ovarian it was 7.08% (active); in the assay on OVCAR-5 ovarian, 73.7%; in the assay on OVCAR-4 ovarian, 54.5%; in the assay on SK-OV-3 ovarian, 17.7%; in the assay with IGROV1 ovarian, 25.7%. The growth was 0.464% (active) in the assay with OVCAR-3 ovarian, 48.9% in the assay with HS 578T breast, 10.2% in the assay with NCI/ADR-RES ovarian and 74.7% in the assay with T-47D breast.
